# Reference: PubChem BioAssay AID1788 (Vanderbilt High Throughput Screening Facility, 2009)
# Values without a mark were called inactive. The rule behind the calls is not given here.
# Test system: Platelet Activating Factor (PAF) (human)
# Assay: PubChem AID 1788
# Conditions: MDS Pharma lead profiling panel, radioligand binding, at 10 µM, hits give high values
smiles,measurement,value
CCOC(=O)N1CCC(NCCNC(=O)c2ccccc2C)CC1,inhibition,0%
